Experimental data: PubChem BioAssay (NCI)
This is part of a sample that, as a whole, favours compounds with a hit. Of some 83,000 tested, about 20% had one in any assay.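 Single-dose data. Exposure time 48 hours. Values below 10 considered active.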 A number with no mark means an inactive call.

tested on: KM12 colon; experiment: NCI-60 one-dose screen, 48 h (100 = growth as untreated, 0 = no growth, -100 = all killed); conditions: 10 µM unless noted

Point of comparison: COc1ccc(Nc2nc(N)nc3c(=O)[nH]ccc23)cc1, growth 104%. Against it:
- c1ccc(CCn2cccc2)nc1 — lower, 103%
- Nc1cc(C(=O)O)cc(C(=O)O)c1 — higher, 111%
- Fc1ccc(-c2nc(-c3ccc(-c4nc5ccc(F)cc5[nH]4)cc3)no2)cc1 — lower, 60.5%
- N=C(N)c1ccc(NCCNc2ccc(C(=N)N)cc2)cc1 — higher, 105%
- COc1ccc(CC2c3cc(OC)c(OC)cc3CC[N+]2(C)CCC(=O)OCCCCCOC(=O)CC[N+]2(C)CCc3cc(OC)c(OC)cc3C2Cc2ccc(OC)c(OC)c2)cc1OC (stereo not drawn) — lower, 101%
- C=CCN(CC#N)CC=C — higher, 108%
- O=C1Nc2ccccc2/C1=C\c1nc(C2CCN(S(=O)(=O)c3ccc(F)cc3)CC2)n2ccccc12 — lower, 65.8%
